The source of these data is the supplement of paper PMC11417369.

± gives the standard deviation of the averaged measurements. Whole data set: some 25,000 sequences, median “ln(normalized median fluorescence intensity)” near 8.9, cut for the highest 2% near 10. Many of the other results were omitted from the sample, so the highest values are more common in it than they were.

For the experiment, the system named is PfAP2-LT AP2 domain (GST-tagged). Description: gcPBM binding intensity (ln(normalized median fluorescence intensity)); higher = stronger DNA binding. In outline: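 An Agilent 4 × 180k array of primer-extended double-stranded 36-bp intergenic genomic probes, with negative controls, was incubated for 1 h with GST-tagged P. falciparum DNA-binding domains expressed in E. coli. Alexa488 anti-GST antibody detected bound protein, scanned at 488 nm. Binding intensity is the highest Masliner-normalised natural-log median intensity across replicate spots of either probe orientation.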
For the sequence “GCGTTGTTTTTAAAAAGTACATTTTTATATAAGTTA [XGTACX_site8780]”, the “gcPBM binding intensity (ln)” value worked out at 8.54 ± 0.46.
Next, “TTATAATAAAATGAATATATATAATTTAAAATATTT [CACACA_negctrl_site1651]”: 8.27 ± 0.54; “AAATATATATATATATATATATATGTGTGTGTATAT [GTGCAC_negctrl_site1]”: 9.79 ± 0.45.
In the case of “TGAACATGTTAAAATAAACACACAGCTAAGGTTTTT [CACACA_site7934]”, the “gcPBM binding intensity (ln)” value stood at 8.94 ± 0.4.
The same measure for “TAAAAAAAAAAAAAAACACACATATAAATATATATA [CACACA_site1243]”: 8.56 ± 0.52; for “GAAATGGGTAAACATACACACACACCGATATATATA [CACACA_site8610]”: 9.87 ± 0.23; for “AAAACAAAAGAATTCACACATATATATATATATATA [CACACA_site4777]”: 10.1 ± 0.16.
Next, “CATATAAATAGACACACACACACATATAAATAAATA [CACACA_site7156]”: 10.1 ± 0.4; “AAATGTACAGGACGCACACACATATATATATATATA [CACACA_site3674]”: 10.11 ± 0.05; “TGTAAATTTGGCATCACACATAAATAAACATATAAA [CACACA_site4497]”: 8.77 ± 0.45.
The same measure for “AATGAAGACTTTTTTACACACTTCATATATTATATA [CACACA_site2034]”: 8.9 ± 0.39; for “AAAATAACGAGTCAAACACACATATTTATATTTATA [CACACA_site7050]”: 8.95 ± 0.45.
Consider “AAAAAAGCAATATGATGTACATTTACTTTGTGAAAG [XGTACX_site4450]”, for which the “gcPBM binding intensity (ln)” value is 8.73 ± 0.46.
For the sequence “TGCAAGGAACAACACACACACACATAAATGTATATA [CACACA_site8149]”, the “gcPBM binding intensity (ln)” value turned out to be 10.2 ± 0.36.
Next, “TCTCCTTGTTCCTTTTTTTTAAAAAAAAACATTAAA [CACACA_negctrl_site679]”: 8.47 ± 0.52.
The same measure for TTTTTTTTTTTGTGGGTGCGTTTATAAAAACAGGAA: 8.42 ± 0.33; for “TATATATATATATACACACACACACCCATATATATA [CACACA_site2538]”: 10.2 ± 0.3; for “ATACACTTTTATATATCAATACATTATGTATTAAGT [CACACA_negctrl_site421]”: 8.86 ± 0.35.
The same measure for “ATTCTTAAATGTGGTTGTACATATTATCACCTTTAA [XGTACX_site8188]”: 8.75 ± 0.42; for “TGCAACAAAATAAACACACACACACCCCCACAAAAA [CACACA_site3388]”: 10.36 ± 0.057; for “ATATATATGAAACACACACACAAAAAAAAAAAAAAA [CACACA_site3647]”: 9.45 ± 0.57.
For the sequence “ATAAATAAAAAACACACACACACACCCAAAAAAAAA [CACACA_site2624]”, the “gcPBM binding intensity (ln)” value stood at 9.88 ± 0.3.
Next, “AAAAAAAAAAAAAAAAAAAAATATATATATATATAT [GTGCAC_negctrl_site426]”: 9.67 ± 0.085.
The same measure for “TATACACCCAGACACACACACACACCCAAAAAAAAA [CACACA_site497]”: 10.2 ± 0.3; for “AATATGAACAGACACACACACACAAAAAAAAAAAAA [CACACA_site2012]”: 9.9 ± 0.56.
For the sequence “TTAATTTTTTTTTAAACACACATTTTTTTATTTAAG [CACACA_site2738]”, the “gcPBM binding intensity (ln)” value is 8.42 ± 0.54.
Next, “TTAATCATAAAAGTCACACATAATAAGAAAAAGCTT [CACACA_site4616]”: 8.78 ± 0.37.
Next, “AAGGATATAACATACACACACACACCCATATATATA [CACACA_site4142]”: 10.08 ± 0.099; “AAAAAAAAAAAAAACACACACATATATATAATATAT [CACACA_site3172]”: 9.37 ± 0.41.
Next, “TGGAACCTTTAAAATACACACCCAAATCCTTTGAAA [CACACA_site7671]”: 8.69 ± 0.35.
In the case of “CCCCATATAATGAACACACACACTCCTCATAATTAA [CACACA_site628]”, the “gcPBM binding intensity (ln)” value came to 10.33 ± 0.099.
For “TATAAGCAAAAACACACACACATATATATATATATA [CACACA_site3804]”, the “gcPBM binding intensity (ln)” value came to 10.2 ± 0.23.
For “ACGTTACATACATATACACACACATATATATATATA [CACACA_site8203]”, the “gcPBM binding intensity (ln)” value is 9.93 ± 0.16.
In the case of “TACACAAGAAAATTCACACACACACCGATATATATA [CACACA_site6008]”, the “gcPBM binding intensity (ln)” value came to 9.87 ± 0.16.
Next, “CACAAACAGACAAACACACACACACGGACATACATA [CACACA_site6350]”: 10.1 ± 0.11; “CACACAAAGGAATATACACACATATTTATATTTATA [CACACA_site7841]”: 9.21 ± 0.44.
The same measure for TTTTGTTATTAGAGGGTGCTTATAATGAACTCCTAC: 8.65 ± 0.49.
Regarding “CATACACATACACATACACACGCATAGAAACATACG [CACACA_site8666]”, the “gcPBM binding intensity (ln)” value came to 9.55 ± 0.51.
Take “ATATTTATATATATCATACACACTAATATGTATATT [CACACA_site3409]”: the “gcPBM binding intensity (ln)” value was 8.95 ± 0.42.
On to “TGTTTGAATATAATCACACATTTATATAAAAAGTTA [CACACA_site5237]”, for which the “gcPBM binding intensity (ln)” value was found to be 8.39 ± 0.32.
Next, “TGAACACCCACAAATACACACAAAAAAAATAAATAA [CACACA_site248]”: 9.28 ± 0.51.
“TACAATCTTTCATTATGTACTTAACATTTTTTCTGT [XGTACX_site8752]”: the “gcPBM binding intensity (ln)” value came to 8.85 ± 0.52.
The same measure for “ACCCTATATGTAACTACACACCGCATATTGTTTACT [CACACA_site3071]”: 9.46 ± 0.42; for “AAAATACACGCATACACACACACACCGACACATATA [CACACA_site4523]”: 10.4 ± 0.28; for “GTTATATGTTATATATATATATATATATATATATAT [TGCATGCA_negctrl_site428]”: 9.51 ± 0.27.
As for “TAAATAAAAAGACACACACACATATTTATATTTATA [CACACA_site7135]”, the “gcPBM binding intensity (ln)” value worked out at 9.7 ± 0.19.
